# PubChem BioAssay (NCATS)
# “And” between values parts separate entries of the source, which are not always exact repeats. Equal entries are not always repeated. Records with an inconclusive call do not appear. The source made the active and inactive calls. Unless noted, calls come from the whole dose curve; as a rule, active = well fitted curve in the direction sought with a large enough effect; inconclusive = small, poorly fitted or top-dose-only effect, or another doubt; inactive = no such curve, though single readings can be large; an effect the other way counts as inactive or inconclusive.
# Target: Cytochrome P450 2C9 (Homo sapiens) (UniProt P11712)
# Assay: Cytochrome P450 family 2 subfamily C member 9 (CYP2C9) small molecule antagonists: luciferase biochemical (cell-free) qHTS assay (AID 1645842; active = well fitted curve in the direction sought with a large enough effect in the repeat runs; an effect the other way counts as inactive or inconclusive; note: nearly all actives have a fitted effect of over 55% in size)
# Conditions: P450-Glo CYP2C9 enzyme assay, luciferin luminescence; series mostly up to 57.4 µM
# How it was run: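 P450-Glo CYP2C9 system: proluciferin substrate with enzyme in mix containing 0.4% BSA, 10 min at room temperature, then NADPH regeneration solution added and incubated 1 h at 37C. Detection reagent stopped reaction; luminescence read after 20 min as RLU.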
# Potency is the fitted concentration of half-maximal effect.
# Cytochrome P450 2C9 (Homo sapiens), sequence (P11712 whole entry, looked up): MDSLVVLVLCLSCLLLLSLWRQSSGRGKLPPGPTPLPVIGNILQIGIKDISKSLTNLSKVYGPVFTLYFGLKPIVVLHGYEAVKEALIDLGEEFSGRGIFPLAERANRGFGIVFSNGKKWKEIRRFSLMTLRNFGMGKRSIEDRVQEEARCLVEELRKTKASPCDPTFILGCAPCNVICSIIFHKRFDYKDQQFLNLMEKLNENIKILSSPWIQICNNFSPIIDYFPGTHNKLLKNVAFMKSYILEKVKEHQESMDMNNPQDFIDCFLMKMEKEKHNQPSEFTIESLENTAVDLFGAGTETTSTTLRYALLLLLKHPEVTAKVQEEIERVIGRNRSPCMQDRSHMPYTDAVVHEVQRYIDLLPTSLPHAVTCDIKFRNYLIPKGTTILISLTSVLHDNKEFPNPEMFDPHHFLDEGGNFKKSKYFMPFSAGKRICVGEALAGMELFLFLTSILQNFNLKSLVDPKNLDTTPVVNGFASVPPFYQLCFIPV
row,SMILES,Potency
1,Cc1[nH]c(/C=C2\C(=O)Nc3ccc(F)cc32)c(C)c1C(=O)NCCN1CCCC1,inactive
2,O=C(c1ccc(OC(F)F)c(C#Cc2ccccn2)c1)N1Cc2cccnc2C1,inactive
3,CCNC(=O)Nc1ccc(-c2nc3c(c(N4CCOCC4C)n2)CCN(C2COC2)C3)cc1 (centres undefined),16.9 µM (active)
4,COCCCNC(=O)c1ccc(Cn2c(=O)c3ccccc3n(Cc3ccc(C(C)C)cc3)c2=O)cc1,1.51 µM (active)

# System: not listed separately
# Assay: Primary qHTS for inhibitors of nuclear receptor binding SET domain protein 2 (NSD2) in an isogenic RCH-ACV NSD2 p.E1099K mutant (9B) (AID 1645876); note: nearly all actives have a fitted effect of over 70% in size
# Conditions: RCH-ACV (leukaemia line) NSD2 E1099K (9B) viability, CellTiter-Glo, 72 h; series mostly up to 44.9 µM
row,SMILES,Potency
1,CN(C)C(=O)Nc1cccc(-c2ccc(N(C)C)cc2)c1,inactive
2,O=C1c2ccc(Nc3ccc(F)cc3F)cc2CCc2ccc(OCC(O)CO)cc21 (centres undefined),16.3 µM (active)
3,COc1ccc(C2(CNC(=O)c3ccc(NC(=O)c4ccco4)cc3)CCOCC2)cc1,inactive
4,CN(c1ccc(NC(=O)Nc2ccccc2)cc1)S(=O)(=O)c1cnn(-c2ccc(F)cc2)c1,20.5 µM (active)
5,C=CC(=O)Nc1cc(-n2c(=O)ccc3cnc4ccc(-c5ccc(NS(C)(=O)=O)cc5)cc4c32)ccc1C,3.26 µM (active)
6,CCN1C(C)(C)CC(Oc2ccc(C(=O)Nc3ccc(NC(=O)Nc4cc(C(C)(C)C)on4)cc3)nc2)CC1(C)C,4.11 µM (active)
7,O=C(Nc1ccc(C(O)(C(F)(F)F)C(F)(F)F)cc1)c1ccc(C(F)(F)F)cc1,5.78 µM (active)
8,Clc1ccc(Cn2c(Cc3ccccc3)nc3ccccc32)cc1,11.5 µM (active)
9,Cc1cc(N2CCOCC2)ccc1Nc1nc(NC2CCCCC2)c2[nH]cnc2n1,1.29 µM (active)
10,CC(=O)N1CCN(CCOc2ccc(C3CCN(C4=Nn5c(nnc5C(F)(F)F)CC4)CC3)cc2)CC1,5.15 µM (active)
11,CCCc1cc(C)[nH]c(=O)c1CNC(=O)c1cc(-c2ccnc(N3CCN(C)CC3)c2)cc2c1cnn2C(C)C,12.9 µM (active) and 16.6 µM (active)
12,O=C(NC1(c2ccccc2)CC1)c1c(CN2CCC(N3CCCCC3)CC2)c(-c2cccc(C(F)(F)F)c2)nc2cc(Br)ccc12,12.9 µM (active)
13,CC#CC(=O)Nc1ccc2ncnc(Nc3cccc(Br)c3)c2c1,1.29 µM (active) and 1.3 µM (active)
14,CC[C@H]1CN(c2nc(N)c(C(N)=O)nc2Cl)CCN1C1CCN(Cc2ccc(Cl)cc2)CC1,inactive
15,O=C1NC(=O)C(c2cnc3ccccn23)=C1c1cn2c3c(cc(F)cc13)CN(C(=O)N1CCCCC1)CC2,5.2 nM (active) and 9.3 nM (active)
16,COc1ccc(Oc2c(Cl)cnn(-c3cc(C)cc(C)c3)c2=O)cc1,11.5 µM (active)
17,Clc1ccc(Nc2nc3ccccc3c3nc(C4CCCCC4)[nH]c23)cc1Cl,16.3 µM (active)
18,C=CC(=O)Nc1cccc(Nc2nc(Nc3ccc(OCCOC)cc3)ncc2F)c1,3.72 µM (active)
19,COc1ccccc1N1CCN(CC[C@@](C)(C(=O)C2CCCCC2)c2ccccc2)CC1,16.3 µM (active)
20,N#Cc1ccc(COC[C@H]2O[C@@H](n3c(NCc4ccc(Cl)c(Cl)c4)nc4c(N)ncnc43)[C@H](O)[C@@H]2O)cc1,14.8 µM (active)
21,O=C(NCCCn1ccnc1)c1cc(-c2ccco2)on1,14.5 µM (active)
22,COc1cc(CN(CCN)C(=O)c2cccs2)ccc1OCc1ccccc1,18.3 µM (active)
23,CCOc1ccc(S(=O)(=O)N2CCCCCC2)c2ccccc12,inactive
24,CCCc1cc(C)[nH]c(=O)c1CNC(=O)c1cc(-c2ccc(N3CCN(C(C)C)CC3)nc2)cc2c1cnn2C(C)C,11.5 µM (active) and 7.42 µM (active)
25,CNC1CN(c2ccc3c(=O)c(C(=O)O)cn(-c4nccs4)c3n2)CC1OC (centres undefined),0.0836 µM (active)
26,Cc1cc(F)ccc1[C@H]1C[C@@H](N2CCN3C(=O)CC[C@H]3C2)CCN1C(=O)N(C)[C@H](C)c1cc(C(F)(F)F)cc(C(F)(F)F)c1,23 µM (active)
27,CCCC(Nc1nc(-c2ccc(NC(=O)NCC)c(OC)c2)ncc1C)c1cccnc1 (centres undefined),0.183 µM (active)
28,CN(C)Cc1ccc(-c2cnn3c(-c4cccc(NC(=O)c5cccc(C(F)(F)F)c5)c4)ccnc23)cc1,3.65 µM (active)
29,C=CC(=O)Nc1cccc(Nc2nc(Nc3ccc(NC4CN(CCF)C4)cc3OC)ncc2C(F)(F)F)c1,4.59 µM (active) and 5.9 µM (active)
30,N#Cc1cnc2c(Cl)cc(NCc3cn(CCN4CCCCCC4)nn3)cc2c1Nc1ccc(F)c(Cl)c1,20.5 µM (active)
